Measured values: PubChem BioAssay (NCI)
Values joined by “and” are separate entries in the source; they are usually repeats but may differ in a detail not shown here. Identical values can stand only once. Compounds without any hit were thinned out: in the full panel of roughly 79,000, 15% have a hit. Where a structure was tested more than once in an assay, its records may differ in their call. Active and inactive are the calls of the source. Rule as the data show it: active = growth inhibition above about 70%; inactive = the rest.

What was measured:
[1] = NCI Yeast Anticancer Drug Screen. Data for the rad50 strain (AID 155);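 also: 0% = growth of vehicle-only cultures of the same strain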; details: S. cerevisiae rad50 strain growth inhibition, stronger effect = higher value
Method in brief: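 Vehicle-treated cultures provide the reference for the growth inhibition reported for compound-exposed, repair-deficient yeast.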

[2] = NCI Yeast Anticancer Drug Screen. Data for the mec2-1 strain (AID 157); details: S. cerevisiae mec2-1 strain, stronger effect = higher value
Method in brief: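 Test agents were screened against the mec2-1 yeast strain, with defined DNA repair or cell cycle alteration. Growth was scored as inhibition against vehicle-only controls.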

[3] = NCI Yeast Anticancer Drug Screen. Data for the sgs1 mgt1 strain (AID 161);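 also: 0% = growth of cultures given vehicle only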; details: S. cerevisiae sgs1 mgt1 strain, stronger effect = higher value
Method in brief: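 Inhibition of yeast growth, normalised to vehicle-treated controls, is reported for a strain bearing genetic alterations in DNA damage repair.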

[4] = NCI Yeast Anticancer Drug Screen. Data for the cln2 rad14 strain (AID 165);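 also: 0% = growth equal to vehicle treated cultures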; details: S. cerevisiae cln2 rad14 strain, stronger effect = higher value
Method in brief: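 Growth of compound-exposed yeast (cln2 rad14 genotype) measured and expressed as inhibition relative to vehicle.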

[5] = NCI Yeast Anticancer Drug Screen. Data for the bub3 strain (AID 167); details: S. cerevisiae bub3 mutant strain, stronger effect = higher value
Method in brief: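 Mutant yeast screening strain plus compound; vehicle-treated cultures serve as the 0% inhibition reference.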

[6] = NCI Yeast Anticancer Drug Screen. Data for the mlh1 rad18 strain (AID 175); details: S. cerevisiae mlh1 rad18 strain growth inhibition, stronger effect = higher value
Method in brief: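 In this whole-cell yeast screen, a strain with altered DNA damage repair is challenged with compound, and its growth is measured against matched vehicle-treated controls.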

[7] = at 5.0 µM (retest, dose inferred, filed as 0.5)
[8] = at 50.0 µM (retest, dose inferred, filed as 5.0)

Row | SMILES | growth inhibition [1, 7] | growth inhibition [1, 8] | growth inhibition ([1]; at 50.0 µM) | growth inhibition [2, 7] | growth inhibition [2, 8] | growth inhibition ([2]; at 50.0 µM) | growth inhibition [3, 7] | growth inhibition [3, 8] | growth inhibition ([3]; at 50.0 µM) | growth inhibition [4, 7] | growth inhibition [4, 8] | growth inhibition ([4]; at 50.0 µM) | growth inhibition [5, 7] | growth inhibition [5, 8] | growth inhibition ([5]; at 50.0 µM) | growth inhibition [6, 7] | growth inhibition [6, 8] | growth inhibition ([6]; at 50.0 µM)
1 | CCCCCCCCCCCCCCCCCCOCC(O)CO (stereo not drawn) | 0% (inactive) | -1% (inactive) | 45.5% (inactive) | -2% (inactive) | -1% (inactive) | 55.6% (inactive) | -1% (inactive) | -1% (inactive) | 62.6% (inactive) | -1% (inactive) | -7% (inactive) | 34.2% (inactive) | 2% (inactive) | -1% (inactive) | 64.7% (inactive) | -3% (inactive) | -13% (inactive) | 57% (inactive)
2 | c1ccc([P+](CCCCCCCC[P+](c2ccccc2)(c2ccccc2)c2ccccc2)(c2ccccc2)c2ccccc2)cc1 | 40% (inactive) | 98% (active) | 88.5% (active) | 39% (inactive) | 99% (active) | 92% (active) | 46% (inactive) | 98% (active) | 90.9% (active) | 30% (inactive) | 95% (active) | 87.7% (active) | 46% (inactive) | 98% (active) | 91.1% (active) | 73% (active) | 97% (active) | 89.8% (active)
3 | Nc1ccc2c(n1)NCC/C2=N\Nc1ccccc1 | 1% (inactive) | 72% (active) | 90.5% (active) | -2% (inactive) | 60% (inactive) | 78.3% (active) | -4% (inactive) | 69% (inactive) | 79% (active) | -2% (inactive) | 23% (inactive) | 60.9% (inactive) | -5% (inactive) | 91% (active) | 87.8% (active) | 0% (inactive) | 92% (active) | 98% (active)
4 | O=C1C=C(c2c(O)ccc3ccccc23)c2ccccc2C1=O | 48% (inactive) and 29% (inactive) | 98% (active) | 98.9% (active) and 85.8% (active) | 73% (active) and 21% (inactive) | 99% (active) and 98% (active) | 98.8% (active) and 85% (active) | 80% (active) and 40% (inactive) | 98% (active) | 84.8% (active) and 89.8% (active) | 59% (inactive) and 36% (inactive) | 99% (active) and 98% (active) | 98.7% (active) and 89.3% (active) | 46% (inactive) and 40% (inactive) | 99% (active) and 97% (active) | 98.7% (active) and 90.3% (active) | 94% (active) and 73% (active) | 98% (active) and 97% (active) | 98.7% (active) and 90.2% (active)
5 | C=C1C(=O)OC2C[C@@]3(C)CCC[C@H](C)C3=CC12 (stereo partly drawn) (tested in a mixture with another compound) | 15% (inactive) | 97% (active) | 85.2% (active) | 32% (inactive) | 99% (active) | 93% (active) | 27% (inactive) | 99% (active) | 93.1% (active) | 19% (inactive) | 79% (active) | 60.5% (inactive) | 5% (inactive) | 97% (active) | 92.5% (active) | 23% (inactive) | 98% (active) | 89.2% (active)
6 | Cc1cc2c(C(C)C)c(O)c(O)c(C=Nc3ccccc3S)c2c(O)c1-c1c(C)cc2c(C(C)C)c(O)c(O)c(C=Nc3ccccc3S)c2c1O | -3% (inactive) | 53% (inactive) | 36.2% (inactive) | -12% (inactive) | 28% (inactive) | 55% (inactive) | -4% (inactive) | 4% (inactive) | 57.3% (inactive) | -9% (inactive) | 16% (inactive) | 44.6% (inactive) | -8% (inactive) | 45% (inactive) | 39.5% (inactive) | -5% (inactive) | 66% (inactive) | 53.5% (inactive)
7 | c1ccc2c(c1)CNc1ccccc1-2 | 4% (inactive) | 58% (inactive) | 48% (inactive) | -10% (inactive) | 21% (inactive) | 42.7% (inactive) | 0% (inactive) | 66% (inactive) | 83.5% (active) | 6% (inactive) | 16% (inactive) | 7.4% (inactive) | 47% (inactive) | 60% (inactive) | 85.5% (active) | 3% (inactive) | 45% (inactive) | 92.1% (active)
8 | N#Cc1c(-c2ccccc2)cc(-c2ccccc2)n(C2OC(CO)C(O)C(O)C2O)c1=S (stereo not drawn) | -4% (inactive) and 0% (inactive) | 4% (inactive) and -12% (inactive) | 93% (active) and 32.5% (inactive) | -7% (inactive) and -4% (inactive) | -19% (inactive) and -15% (inactive) | 40.9% (inactive) and -23.4% (inactive) | -14% (inactive) and 4% (inactive) | 10% (inactive) and 8% (inactive) | 4% (inactive) and -26.1% (inactive) | 10% (inactive) and -1% (inactive) | 22% (inactive) and 18% (inactive) | -35% (inactive) and -38.9% (inactive) | -1% (inactive) and 10% (inactive) | 11% (inactive) and 4% (inactive) | 53.6% (inactive) and -49.4% (inactive) | 9% (inactive) and 1% (inactive) | 8% (inactive) and -7% (inactive) | 60.5% (inactive) and 1% (inactive)
9 | Nc1cc2ccc(O)cc2c2ccccc12 | 0% (inactive) | 81% (active) | 94.8% (active) | 4% (inactive) | 51% (inactive) | 86.2% (active) | -1% (inactive) | 54% (inactive) | 91% (active) | 1% (inactive) | 34% (inactive) | 67.5% (inactive) | 2% (inactive) | 89% (active) | 93.4% (active) | -1% (inactive) | 82% (active) | 94.7% (active)
10 | CC(C)(C)OC(=O)NCCc1cccc2c1oc1c(CCC(=O)O)cccc12 | -14% (inactive) | 76% (active) | 89.6% (active) | -1% (inactive) | 95% (active) | 78.4% (active) | 3% (inactive) | 53% (inactive) | 68.7% (inactive) | -16% (inactive) | 99% (active) | 87% (active) | -20% (inactive) | 88% (active) | 79.6% (active) | -7% (inactive) | 96% (active) | 83.5% (active)
11 | O=C1OC(CN2CCOCC2)CN1/N=C/c1ccc([N+](=O)[O-])o1 (stereo not drawn) | 6% (inactive) | 50% (inactive) | 65.8% (inactive) and -2.7% (inactive) | 8% (inactive) | 41% (inactive) | 26.6% (inactive) and 14.2% (inactive) | 18% (inactive) | 80% (active) | 86% (active) and 69.8% (inactive) | 1% (inactive) | 51% (inactive) | 38.3% (inactive) and -8.55% (inactive) | -4% (inactive) | 9% (inactive) | 36.6% (inactive) and 0.1% (inactive) | 13% (inactive) | 76% (active) | 75.7% (active) and 34.3% (inactive)
